This is an account of results in PubChem BioAssay (NCI).

Compounds without any hit were thinned out: in the full panel of roughly 83,000, 20% have a hit.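 48-hour exposure, single concentration, 96-well plates; percent growth endpoint where 0 means no net growth. Active: below 10.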 Values without a mark were called inactive. The source made the active and inactive calls.

The assay has as its system SK-MEL-2 melanoma. The experiment in a line: NCI-60 one-dose screen, 48 h (100 = growth as untreated, 0 = no growth, -100 = all killed). The note with it: 10 µM unless noted.
For `COc1ccc(NC(=O)c2sc3nc(C)c(C(O)c4ccc(OC)cc4)cc3c2N)cc1` (stereo not drawn), the growth is 45.6%.
As to `N#Cc1c(NC(=O)c2cccc(Br)c2)sc2c1CCCC2`, the growth is 91.9%.
In the case of `Clc1ccc(C2CC(c3cccc(Nc4ccncc4)c3)=NN2c2ccccc2)cc1` (stereo not drawn), the growth was 83.7%.
As for `O=C(OCc1nc2nc(Cl)nc(N3CCOCC3)c2[nH]1)n1ccnc1`, the figure is -67.1% (active); as for `CC(=O)O[C@]1(C(C)=O)CC[C@H]2[C@@H]3C=C(Cl)C4=CC(=O)CC[C@]4(C)[C@H]3CC[C@@]21C`, 98.6%.
The same measure for `CC(=O)c1c[nH]c2ccc(-c3ccnc(Nc4ccc(NC(=O)C5CCCC5)c(CN5CCOCC5)c4)n3)cc12`: -54.3% (active); for `O=C(N/N=C/c1cccnc1)c1ccccc1Nc1cccc(C(F)(F)F)c1`: 101%; for `CN1CCN(CCCOc2ccc3ncnc(Nc4ccc(Oc5cccc(C(F)(F)F)c5)c(Cl)c4)c3c2)CC1`: 40.3%.
As to `CN(C)Cc1c(-c2ccccc2)[nH]c2ccccc12`, the growth is 108%.
As for `O=C(OC(OC(=O)c1cc(Cl)cc(Cl)c1)c1cccc2ccccc12)c1ccccc1` (stereo not drawn), the figure is 91.1%; as for `CCC(C)C(N)C(=O)NNc1n[nH]c(=S)n1N` (stereo not drawn), 102%; as for `CC[C@H](C)[C@@H]1NC(=O)[C@H](Cc2ccc(O)cc2)N(C)C(=O)[C@H](Cc2ccccc2)NC(=O)CN(C)C(=O)[C@@H]2CCCN2C(=O)[C@@H](Cc2ccccc2)N(C)C(=O)[C@H](CC(C)C)NC1=O`, -50.4% (active).
As to `C#CC(=O)Nc1cccc(Nc2nc3c(c(NCc4ccccc4)n2)CCCC3)c1`, the growth is -69.1% (active).
